Experimental data published in article PMC5515408, “Sequence-specific DNA binding by MYC/MAX to low-affinity non-E-box motifs”.
Over roughly 5,000 sequences, “log2 normalized fluorescence” has its median near 0.089; the highest 2% begin near 0.81. For the sample, the highest values were picked, then their nearest neighbours and some sequences at random.

Each sequence was assayed against MYC (p64);MAX (p21), in MYC:MAX (human;human, UniProt P01106-1;P61244-2 1-439;1-151, |) (assay: protein-binding microarray (anti-MAX antibody); PBM: 15 mM Tris-HCl pH 7.5, 100 mM KCl, 0.075% NP40, 7.5 mM beta-mercaptoethanol, 375 ng/ul BSA, 8 ng/ul poly(dA-dT):(dA-dT), 550 ng complex, 60 min, room tempe; high values mean tight binding). Conditions: protein: recombinant;recombinant; tags: 6xHis;6xHis; copies: 1;1; label: 3' end of printed strand (linker) attached to glass slide; dsDNA, one strand shown.
How it was run: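 Recombinant His-tagged human MYC:MAX or MAX:MAX dimers (550 ng, expressed in E. coli) were incubated for 60 min at room temperature in Tris-KCl buffer, pH 7.5, with NP40, BSA and poly(dA-dT) competitor. The custom Agilent glass array held ~5000 unique 12-nt sequences, each spotted in triplicate and made double-stranded by primer extension. Bound protein was detected with anti-MAX and secondary antibodies and scanned at 543 nm. Binding is reported as log2 normalized fluorescence.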

MYC (p64);MAX (p21), in MYC:MAX, sequence (P01106 16-454, chain 1 of 2): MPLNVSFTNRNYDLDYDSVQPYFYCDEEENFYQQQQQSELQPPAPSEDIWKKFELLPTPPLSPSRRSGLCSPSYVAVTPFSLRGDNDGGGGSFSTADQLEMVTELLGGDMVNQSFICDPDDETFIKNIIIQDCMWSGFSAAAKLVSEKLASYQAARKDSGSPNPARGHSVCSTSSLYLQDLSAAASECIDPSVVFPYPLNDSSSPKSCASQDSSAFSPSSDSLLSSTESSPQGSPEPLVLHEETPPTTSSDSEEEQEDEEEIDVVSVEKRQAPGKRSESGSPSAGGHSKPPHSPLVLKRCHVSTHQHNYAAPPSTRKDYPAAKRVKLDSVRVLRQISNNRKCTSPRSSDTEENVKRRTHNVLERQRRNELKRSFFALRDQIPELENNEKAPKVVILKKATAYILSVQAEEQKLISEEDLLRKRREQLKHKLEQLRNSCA
MYC (p64);MAX (p21), in MYC:MAX, sequence (P61244 other isoform, or with tags, fused parts or gaps |, chain 2 of 2): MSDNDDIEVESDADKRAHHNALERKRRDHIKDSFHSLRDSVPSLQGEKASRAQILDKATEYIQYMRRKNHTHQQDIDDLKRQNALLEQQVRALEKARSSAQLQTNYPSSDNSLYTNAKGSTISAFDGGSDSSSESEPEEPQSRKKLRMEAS

Row | Sequence | binding signal
1 | CCGGCTATCACGTGGGATTAATAGCTAAGATTACTATATCGACG | 0.804 log2 normalized fluorescence
2 | CCGGCTGACACGTGGCGTTAATAGCTAAGATTACTATATCGACG | 0.519 log2 normalized fluorescence
3 | CCGGCTAATACGTGGTGTTAATAGCTAAGATTACTATATCGACG | 0.417 log2 normalized fluorescence
4 | CCGGCTGACACGTGGTGTTAATAGCTAAGATTACTATATCGACG | 0.534 log2 normalized fluorescence
5 | CCGGCTGACTAGTAGTATTAATAGCTAAGATTACTATATCGACG | -0.00827 log2 normalized fluorescence
6 | CCGGCACGCACGTGGTATTAATAGCTAAGATTACTATATCGACG | 0.838 log2 normalized fluorescence
7 | CCGGCTGACACGTCTTATTAATAGCTAAGATTACTATATCGACG | 0.308 log2 normalized fluorescence
8 | CCGGCTGAGGGTAGGTATTAATAGCTAAGATTACTATATCGACG | 0.0237 log2 normalized fluorescence
9 | CCGGCTGACACGTTAGATTAATAGCTAAGATTACTATATCGACG | 0.482 log2 normalized fluorescence
10 | CCGGCTGACACGATATATTAATAGCTAAGATTACTATATCGACG | 0.408 log2 normalized fluorescence
11 | CCGGCTGACACGTGATTTTAATAGCTAAGATTACTATATCGACG | 0.626 log2 normalized fluorescence
12 | CCGGCTGAACATACGTATTAATAGCTAAGATTACTATATCGACG | 0.202 log2 normalized fluorescence
13 | CCGGCTGAGTGACAGTATTAATAGCTAAGATTACTATATCGACG | 0.00932 log2 normalized fluorescence
14 | CCGGCTGATTTAATGTATTAATAGCTAAGATTACTATATCGACG | 0.0643 log2 normalized fluorescence
15 | CCGGCAGGCACGTGGTATTAATAGCTAAGATTACTATATCGACG | 0.815 log2 normalized fluorescence
16 | CCGGCTGACACGTGATGTTAATAGCTAAGATTACTATATCGACG | 0.851 log2 normalized fluorescence
17 | CCGGCTGAATCAAAGTATTAATAGCTAAGATTACTATATCGACG | -0.00984 log2 normalized fluorescence
18 | CCGGCTAACACGTGGAATTAATAGCTAAGATTACTATATCGACG | 0.812 log2 normalized fluorescence
19 | CCGGCTGCCACGTGGTGTTAATAGCTAAGATTACTATATCGACG | 0.763 log2 normalized fluorescence
20 | CCGGCTGACACGTGTCCTTAATAGCTAAGATTACTATATCGACG | 0.926 log2 normalized fluorescence
21 | CCGGCGCCCACGTGGTATTAATAGCTAAGATTACTATATCGACG | 0.862 log2 normalized fluorescence
22 | CCGGCTGAAGATGTGTATTAATAGCTAAGATTACTATATCGACG | 0.0913 log2 normalized fluorescence
23 | CCGGCAACCACGTGGTATTAATAGCTAAGATTACTATATCGACG | 0.742 log2 normalized fluorescence
24 | CCGGCTGACACGTGGCATTAATAGCTAAGATTACTATATCGACG | 0.835 log2 normalized fluorescence
25 | CCGGCCGACACGTGATATTAATAGCTAAGATTACTATATCGACG | 0.927 log2 normalized fluorescence
26 | CCGGCTGAGGACCGGTATTAATAGCTAAGATTACTATATCGACG | -0.014 log2 normalized fluorescence
27 | CCGGCTGAGGGGAGGTATTAATAGCTAAGATTACTATATCGACG | 0.438 log2 normalized fluorescence

Row | Sequence | binding signal
28 | CCGGCTGAATTACTGTATTAATAGCTAAGATTACTATATCGACG | 0.0701 log2 normalized fluorescence
29 | CCGGCTAAGACGTGGTATTAATAGCTAAGATTACTATATCGACG | 0.411 log2 normalized fluorescence
30 | CCGGCCGTCACGTGGTATTAATAGCTAAGATTACTATATCGACG | 0.809 log2 normalized fluorescence
31 | CCGGCGGGCACGTGGTCTTAATAGCTAAGATTACTATATCGACG | 0.929 log2 normalized fluorescence
32 | CCGGCGGACCCGTGGTATTAATAGCTAAGATTACTATATCGACG | 0.439 log2 normalized fluorescence
33 | CCGGCAAACACGATGTTTTAATAGCTAAGATTACTATATCGACG | 0.827 log2 normalized fluorescence
34 | CCGGCTGATACACGGTATTAATAGCTAAGATTACTATATCGACG | 0.262 log2 normalized fluorescence
35 | CCGGCTGACGATCAGTATTAATAGCTAAGATTACTATATCGACG | -0.0317 log2 normalized fluorescence
36 | CCGGCCATCACGTGGTATTAATAGCTAAGATTACTATATCGACG | 0.764 log2 normalized fluorescence
37 | CCGGCGCACACGTGCTATTAATAGCTAAGATTACTATATCGACG | 0.875 log2 normalized fluorescence
38 | CCGGCTGAGCCATCGTATTAATAGCTAAGATTACTATATCGACG | 0.0938 log2 normalized fluorescence
39 | CCGGCTGACACGTGAGCTTAATAGCTAAGATTACTATATCGACG | 0.713 log2 normalized fluorescence
40 | CCGGCTGCCATGTGGTTTTAATAGCTAAGATTACTATATCGACG | 0.633 log2 normalized fluorescence
41 | CCGGCTCACACGATGTATTAATAGCTAAGATTACTATATCGACG | 0.603 log2 normalized fluorescence
42 | CCGGCTGACACACGGTCTTAATAGCTAAGATTACTATATCGACG | 0.354 log2 normalized fluorescence
43 | CCGGCTCATACGTGGTATTAATAGCTAAGATTACTATATCGACG | 0.558 log2 normalized fluorescence
44 | CCGGCTGAGTACGGGTATTAATAGCTAAGATTACTATATCGACG | -0.0173 log2 normalized fluorescence
45 | CCGGCTCACACGGGTTATTAATAGCTAAGATTACTATATCGACG | 0.461 log2 normalized fluorescence
46 | CCGGCCGACATGTGGTATTAATAGCTAAGATTACTATATCGACG | 0.663 log2 normalized fluorescence
47 | CCGGCTGACACGTAGTGTTAATAGCTAAGATTACTATATCGACG | 0.396 log2 normalized fluorescence
48 | CCGGCTGACGACAGGTATTAATAGCTAAGATTACTATATCGACG | 0.106 log2 normalized fluorescence
49 | CCGGCTGAAAAGAGGTATTAATAGCTAAGATTACTATATCGACG | -0.00138 log2 normalized fluorescence
50 | CCGGCGAGCACGTGGTATTAATAGCTAAGATTACTATATCGACG | 0.525 log2 normalized fluorescence
51 | CCGGCTGAGATGCTGTATTAATAGCTAAGATTACTATATCGACG | -0.0512 log2 normalized fluorescence
52 | CCGGCTGACTGGTCGTATTAATAGCTAAGATTACTATATCGACG | 0.229 log2 normalized fluorescence
53 | CCGGCTGCCACGACGTATTAATAGCTAAGATTACTATATCGACG | 0.371 log2 normalized fluorescence
